Compound activity: PubChem BioAssay, National Center for Advancing Translational Sciences (NCATS)
Pf growth 96h = inhibits malaria parasite growth, 96 h. P. falciparum luciferase reporter growth, 96 h. hit rate 6.9% among 320,000. AID 504834. Potency, µM (top dose mostly 28.7 µM), for the others: at the highest dose activity change, negative = inhibition, hits mostly inhibitors; note: potency is the fitted concentration of half-maximal effect; % is set by controls: 0 for no effect and ±100 for the full control effect
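P. falciparum expressing integrated firefly luciferase, in erythrocytes at 2% hematocrit, 0.05% parasitemia, incubated with compounds 96 h at 37 C, 5% CO2. Growth inhibition read as loss of luminescence; two-generation exposure targets delayed-death apicoplast inhibitors.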
Pf growth 48h = P. falciparum growth inhibition at 48 hours (one generation) | P. falciparum luciferase growth in erythrocytes, 48 h | Potency, µM (titrated, usually from 28.7 µM), inactives show at the highest dose activity change, negative = inhibition, most hits filed as inhibitors | hit rate 5.9% among 310,000; note: potency is the fitted concentration of half-maximal effect; % is set by controls: 0 for no effect and ±100 for the full control effect
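Firefly luciferase activity from engineered P. falciparum reports growth; inhibitors lower the luminescent signal. Cultures contained 2% hematocrit erythrocytes at 0.1% final parasitemia.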
FBPA Giardia inh = inhibitors of Giardia lamblia fructose-1,6-bisphosphate aldolase; A8B2U2; purified Giardia FBPA; AID 2451; Potency, µM (titrated, usually from 59.6 µM), for the others: at the top dose activity, negative = inhibition, actives largely listed as inhibitors; hit rate 0.71% among 290,000; note: potency is the fitted concentration of half-maximal effect; % is set by controls: 0 for no effect and ±100 for the full control effect; nearly all actives have a fitted effect of over 55% in size
Target sequence (A8B2U2 whole entry, looked up): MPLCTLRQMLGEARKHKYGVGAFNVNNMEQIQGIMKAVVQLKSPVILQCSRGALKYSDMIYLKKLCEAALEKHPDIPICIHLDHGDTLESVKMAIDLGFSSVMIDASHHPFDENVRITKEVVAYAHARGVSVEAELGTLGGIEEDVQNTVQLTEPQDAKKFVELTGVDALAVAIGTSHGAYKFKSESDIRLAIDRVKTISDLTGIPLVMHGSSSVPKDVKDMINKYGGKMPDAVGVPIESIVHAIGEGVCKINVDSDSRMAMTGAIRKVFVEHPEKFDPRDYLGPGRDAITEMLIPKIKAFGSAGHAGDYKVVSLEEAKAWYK
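40 nM FBPA preincubated 10 min at RT with compound (up to 57.5 uM final), then substrate plus GAPDH/TPI/NAD/arsenate coupling and diaphorase/resazurin added. Fluorescence read after 20 min at RT, 525/598 nm.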
Shiga inhibitor = inhibitors of Shiga toxin in Vero cells; inhibition, % at 38.7 µM; AID 2315; hit rate 9.2% among 290,000; Vero cells, Shiga toxin protein synthesis inhibition reporter; in the data active = inhibition mostly above about 28%, no sharp cut-off; inactive = mostly below about 43%; note: 0% is about no effect
Cycloheximide cs = counter-screen hit for Shiga toxin inhibitors, cycloheximide | cell reporter, cycloheximide protein synthesis inhibition counterscreen | max response, % | AID 2314 | hit rate 12% among 300,000; in the data active = max response mostly above about 13%, no sharp cut-off; inactive = mostly below about 14%; note: read at 38.3 µM for the half of the compounds with a filed dose; 0% is about no effect
NS1 function inh = blocks influenza NS1 protein function. hit rate 0.4% among 270,000. Potency, µM (highest dose often 46.1 µM), for inactives: at the highest dose activity, positive = more growth; calls by dose curve; note: potency is the fitted concentration of half-maximal effect; actives are rising curves; nearly all actives have a fitted effect of over 50% in size
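Growth recovery, yeast-based: influenza A NS1 expressed in S. cerevisiae causes slow growth, and suppressors are detected by OD600. The parent strain without NS1 is used as positive control.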
* marks the source's active call; other numbers are inactive results; ? = inconclusive; / = no result shown; [ ] = dose if it differs, or a comment. In the library only some 21% were active in any assay of this set; here they are far more common. Unless noted, calls come from the whole dose curve; as a rule, active = well fitted curve in the direction sought with a large enough effect; inconclusive = small, poorly fitted or top-dose-only effect, or another doubt; inactive = no such curve, though single readings can be large; an effect the other way counts as inactive or inconclusive.

SMILES | Pf growth 96h | Pf growth 48h | FBPA Giardia inh | Shiga inhibitor | Cycloheximide cs | NS1 function inh
CCn1nc(C)cc1C(=O)N1CCCC(N(C)CCc2ccc(OC)c(OC)c2)C1 (configuration not stated) | ? | -19% | / | 24 | 12 | 22%
COC(=O)c1c(NC(NC(=O)CC(C)C)C(Cl)(Cl)Cl)sc2c1CCC2 (configuration not stated) | 12µM* | ? | 2% | 9 | 11 | 8%
CCC1(c2ccccc2)NC(=O)N(CC(=O)Nc2ccc(S(=O)(=O)Nc3ncccn3)cc2)C1=O (configuration not stated) | 21% | 7% | / | / | / | /
Cc1ccc(NC(=O)CSc2nccn2C)cc1F | ? | -1% | / | -14 | 9 | -6%
Cc1cc(C)nc(/N=C2\NC(=O)CC(C(=O)O)N2c2ccc(C)c(C)c2)n1 (configuration not stated) | ? | -9% | -10% | -1 | -2 | 4%
CCc1ccc(NC(=O)CSc2nc3c(c(=O)n(C)c(=O)n3C)n2C)cc1 | 10µM* | -3% | 8% | -6 | -4 | -39%
C=C1CCN(C(Cc2ccccc2)C(=O)N2CCOCC2)S(=O)(=O)c2ccccc21 (configuration not stated) | / | / | 4% | -13 | -5 | /
CCOC(=O)C1=C(C)NC(C)=C(C(=O)OCC)C1c1cn(-c2ccccc2)nc1-c1ccco1 | / | 4.7µM* | 1% | -12 | -1 | -1%
CCC1Oc2ccccc2N(CC(=O)NCC2CCCO2)C1=O (configuration not stated) | 13% | 15% | 0% | -14 | -1 | 0%
CN(C)CCNC(=O)c1cc2cc(Br)ccc2oc1=O | 32% | -16% | -1% | 1 | 7 | 20%
COc1ccc(-n2nc(C(=O)NCC(=O)Nc3cc(OC)ccc3OC)c3ccccc3c2=O)cc1 | ? | 3.3µM* | 7% | -5 | -9 | -4%
CC(C)OC(=O)c1cn(-c2ccccc2)nc1-c1ccco1 | -3% | 10µM* | -7% | -6 | 1 | -12%
CCOC(=O)C[N+](C)(C)CCOC1CC2CCC1(C)C2(C)C (configuration not stated) | 0% | 2.1µM* | 1% | 18 | 0 | 0%
COC(=O)c1c(C)[nH]c(-c2csc(N)n2)c1C | ? | 18% | -27% | -5 | 2 | /
Cc1cc(C)c(NC(=O)COC(=O)COc2ccc3c(C)cc(=O)oc3c2)c(Cl)c1 | 21% | 11% | / | / | / | /
Cc1cccc(NC(=S)NNC(=O)c2ccc(O)cc2O)c1C | 35% | ? | 24% | 35* | 20* | 4%
Cc1ccc(Sc2ccccc2CN(C)C)c(N)c1 | / | / | -22% | 31 | 25* | /
Cc1nc2ccc3nc(NC(=O)C4COc5ccccc5O4)sc3c2s1 (configuration not stated) | ? | -5% | 6% | 18 | 3 | -28%
COCCCNC(=O)c1cc(C(=O)c2ccccc2Br)c[nH]1 | ? | ? | 0% | -12 | 1 | /
Cc1cccc(-n2ncc3c(N4CCOCC4)ncnc32)c1 | 16% | 64% | -15% | -11 | 15* | -22%
COc1ccc(/C(C)=N/N2C(=O)c3ccccc3NC2c2ccc(O)c(OC)c2)cc1 (configuration not stated) | 11% | 66% | -9% | 33* | 14* | 1%
COc1cccc(NC(=O)CNC(=O)c2ccc([N+](=O)[O-])cc2)c1 | 38% | 3% | 3% | -4 | -5 | 0%
CCn1cc(C(=O)NCc2ccco2)c(=O)c2ccc(C)nc21 | 0% | -11% | -4% | -4 | -5 | -4%
O=C(NNC(=O)c1ccccc1Br)c1ccc(Cl)cc1 | 164% | 48% | -3% | 21 | 6 | -1%
NC(=O)OC[C@@H]1[C@H](NC(=O)/C(=N/OCC(=O)O)c2csc(N)n2)C(=O)N1S(=O)(=O)O | 0.43µM* | ? | / | / | / | /
SMILES | Pf growth 96h | Pf growth 48h | FBPA Giardia inh | Shiga inhibitor | Cycloheximide cs | NS1 function inh
CCOC(=O)c1ccc(NC(=O)CCOc2ccccc2)cc1 | 26% | / | 3% | 22 | 9 | -60%
COC(=O)c1ccc(CSc2ccc3nnc(-c4ccccn4)n3n2)o1 | 10µM* | ? | -19% | 8 | -2 | -9%
Cc1ccc(C(=O)Nc2ccc(C(=O)N3CCCCC3)cc2)o1 | -1% | 32% | / | 52* | 26* | 5%
O=C(c1cc2c(s1)CCCCC2)N1CCN(c2ncccn2)CC1 | / | 19% | -5% | 19 | 9 | -38%
CSC(=S)N/N=C/c1ccccc1 | ? | ? | 0% | 27* | 25* | /
O=C(N/N=C1\CCCc2ccccc21)c1ccccc1Cl | 60% | 52% | 0% | 63* | 36* | -3%
CC1CCCCN1C(=O)COC(=O)c1cc([N+](=O)[O-])ccc1N (configuration not stated) | 33% | 41% | / | / | / | /
Cn1c(=O)c2c(nc(N/N=C/c3cccs3)n2Cc2ccccc2)n(C)c1=O | 10µM* | ? | ? | -5 | 2 | -19%
NC(N)=N/N=C/c1cn(-c2ccccc2)nc1-c1cccs1 | 0.52µM* | 2.6µM* | -5% | 10 | 15 | /
CCOC(=O)c1c(NC(=O)/C=C/C(=O)O)sc(C)c1-c1ccc(C(C)(C)C)cc1 | 31%[5.75 µM] | 1.7µM* | 29% | 18 | 3 | 5%
CN1CCN(c2cc(N3CCN(C(=O)c4ccco4)CC3)c3c4c(onc24)-c2ccccc2C3=O)CC1 | 45% | ? | -27% | -19 | 1 | 0%
COC(=O)c1cc(NC(=O)/C=C/c2ccccc2)ccc1O | 35% | 130% | -25% | 121* | 48* | -8%
CN(Cc1ccc(Cl)cc1)C(=O)COC(=O)c1ccc(-c2ccc(O)cc2)cc1 | 23% | -10% | / | / | / | /
Cc1nc(SCC(=O)c2ccc(F)cc2)c([N+](=O)[O-])[nH]1 | 1.9µM* | 5% | -2% | -18 | 3 | 3%
COc1ccc(OCC(=O)Nc2ccc(S(=O)(=O)N3CCCCC3)cc2)cc1 | 7% | ? | 0% | 32 | 14 | -53%
COC(=O)N1CC=CC1(C)C(=O)O (configuration not stated) | / | / | -8% | / | / | /
COc1ccc(OC)c(NC(=O)c2cc(OC(C)=O)cc(C(=O)Nc3cc(OC)ccc3OC)c2)c1 | ? | -28% | 5% | / | -4 | 12%
O=C(CNc1cccc(S(=O)(=O)N2CCCC2)c1)Nc1ccc(F)c(F)c1 | 1.3µM* | 1.5µM* | / | / | / | /
Cc1ccc(NC(=O)Cc2nnc(SCC(=O)Nc3ccccc3)n2C)cc1 | 23% | 9% | 4% | 8 | 7 | 10%
CCC(=O)N(c1nnc(SCC(=O)Nc2ccccc2Cl)s1)C1CC1 | 9% | 1% | / | / | / | /
COc1ccc(OC)c(N/C(=N/C(=S)Nc2ccccc2)Nc2nc(C)cc(C)n2)c1 | ? | ? | -2% | -4 | -1 | -1%
CCC(NC(=O)c1ccccc1NC(=O)c1ccc(OC)cc1)C(=O)N1CCCC1 (configuration not stated) | -12% | 44% | -2% | 34* | 46* | -8%
Cc1csc(NC(=O)CSC2=NS(=O)(=O)c3ccccc3N2)n1 | 19% | 18% | / | / | / | /
